Assay results: PubChem BioAssay AID449762 (Southern Research Specialized Biocontainment Screening …, 2010)
Out of some 330,000 compounds screened, about 1,900 (0.58%) were called active. Not shown: some 4% with an inconclusive outcome. The list is a sample of the results. Measured potencies and affinities stand elsewhere. A number with no mark means an inactive call. No stated cut-off is given here; in the data, inconclusive means inhibition above about 70% without an active follow-up result; inactive means below that.

assay: M. tuberculosis growth inhibition, HTS (AID 449762);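 further: bacterial growth assessed after seven days of incubation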; conditions: M. tuberculosis H37Rv growth inhibition, 7H9 media; at 25 µM; active compounds read high

| SMILES | inhibition [%] |
| --- | --- |
| CCOC(=O)N1CCC(NC(=O)C2CCN(S(=O)(=O)c3cnc[nH]3)CC2)CC1 | -6.34 |
| Cc1ccc(S(=O)(=O)N2CCN(C(=O)Cn3c(=O)oc4ccccc43)CC2)c(C)c1 | 3.86 |
| CC(C)N(C(=O)[C@H]1CC(CC(=O)NCc2ccco2)C(=O)N2CCc3c([nH]c4ccccc34)[C@]12C)C(C)C (stereo partly specified) | 2.78 |
| O=S(=O)(c1ccc(F)cc1)n1ccc2cccnc21 | 4.44 |
| Cc1nc2ccc(-c3nc4ccccc4o3)cc2[nH]1 | 8.75 |
| Nc1ccc(-c2nc3ccccc3o2)cc1 | 49 |
| COc1ccc(/C=N/NC(=O)c2cc3c(ccc4ccccc43)o2)cc1OC | 11.8 |
| Cc1ccc2nc(N3C(=O)C(O)=C(C(=O)c4cc5ccccc5o4)C3c3cccs3)sc2c1 (stereo unspecified) | -1.99 |
| Cc1ccc2nc(N3C(=O)C(O)=C(C(=O)c4ccco4)C3c3cccs3)sc2c1 (stereo unspecified) | -7.92 |
| COc1ccc(CNC(=O)c2cccc(NC3=NC4CS(=O)(=O)CC4S3)c2)cc1 (stereo unspecified) | -9.1 |
| CCN1/C(=C/C=C/C=C/C=C/c2sc3ccccc3[n+]2CC)Sc2ccccc21 | 5.11 |
| CC[n+]1ccccc1/C=C1\Sc2ccc(C)cc2N1C | 6.67 |
| Cc1cc(C)n(-c2ccc(Cl)c(C(=O)OCC(=O)N3CCCCC3C)n2)n1 (stereo unspecified) | -1.17 |
| C/C(=N\NC(=O)c1nnn(-c2nonc2N)c1CN(C)c1ccccc1)c1ccc(O)cc1 | -0.5 |
| C/C(=N\NC(=O)c1nnn(-c2nonc2N)c1CN(C)c1ccccc1)c1ccccc1O | 12.9 |
| Cc1ccc(C)c(OC(=O)C2CSC3(C)CCC(=O)N23)c1C (stereo unspecified) | -8.22 |
| Cc1ccc(NS(=O)(=O)c2ccc(Cl)c(C(=O)Nc3ccccc3-c3nc4ccccc4[nH]3)c2)cc1C | 4.41 |
| CCC(NC(=O)c1ccccc1NC(=O)c1ccco1)C(=O)NNC(=O)c1ccc(OC)cc1 (stereo unspecified) | -4.34 |
| O=C(Nc1cc(Cl)cc(Cl)c1)C1C2C=CC3(O2)C1C(=O)N(CCCN1CCOCC1)C3C(=O)NC1CCCCC1 (stereo unspecified) | -1.97 |

| SMILES | inhibition [%] |
| --- | --- |
| CCOC(=O)Cn1c(Br)nc2c1c(=O)[nH]c(=O)n2C | 2.17 |
| Cc1ccc(C2C(C#N)=C(N)Oc3n[nH]c(C)c32)cc1 (stereo unspecified) | 2.2 |
| Cc1[nH]nc2c1C(c1ccc(-c3ccccc3C#N)o1)C(C#N)=C(N)O2 (stereo unspecified) | 16.8 |
| CCN(c1ccccc1)S(=O)(=O)c1ccc(C(=O)Nc2ccncc2)cc1 | 48.8 |
| Cc1ccc2ncnc(NCCC(=O)O)c2c1 | -11.8 |
| NC(=O)CSc1nnc(NC(=O)c2ccc(S(=O)(=O)N3CCCCC3)cc2)s1 | 4.86 |
| COc1cc2cnc(-c3ccccc3)c(-c3cc(OC)c(OC)c(OC)c3)c2cc1OC | 27.5 |
| Fc1ccc2cnc(-c3ccccc3)c(-c3ccc(C(F)(F)F)cc3)c2c1 | 39.5 |
| CCOc1ccc(OCCCC(=O)NC2=NCCS2)cc1 | 1.39 |
| CC(C)(C)c1ccc(OCCC(=O)NC2=NCCS2)cc1 | 48.1 |
| O=c1ccc(-c2ccccc2)nn1Cc1ccccc1F | 4.51 |
| COc1ccc(-c2cc(C(=O)NC(C)c3ccccn3)c3ccccc3n2)cc1OC (stereo unspecified) | -9.49 |
| CCCCCCCN1N=C(C)C(C(=O)c2ccccc2)C1=O (stereo unspecified) | 64.7 |
| CC1=NN(c2ccccc2)C(=O)C1C(=O)c1cc([N+](=O)[O-])cc([N+](=O)[O-])c1 (stereo unspecified) | -4.74 |
| CN1CC(=O)N2C(c3cccc([N+](=O)[O-])c3)c3[nH]c4ccccc4c3C[C@H]2C1=O (stereo partly specified) | 6.28 |
| CCOc1cc2c3c(c1)C1(OCCO1)C(=O)N3C(C)(C)CC2C (stereo unspecified) | 8.79 |
| CCOc1cc2c3c(c1)C1(Nc4ccccc4S1)C(=O)N3C(C)(C)CC2C (stereo unspecified) | 22.3 |
| O=C(CN1CCN(c2ccccc2)CC1)NC(=O)NCc1ccco1 | -5.69 |
| CC(=O)Nc1ccc(S(=O)(=O)N(C)CC(=O)NC2=NCCS2)cc1 | -7.06 |

| SMILES | inhibition [%] |
| --- | --- |
| CC1=NC(C)(C)Cc2ccccc21 | -5.42 |
| CC1(C)CC(=O)C(C2=NC(C)(C)Cc3ccccc32)=C(O)C1 | -7.77 |
| O=C(CN(C(=O)c1ccccc1)N1C(=O)CCC1=O)c1cccs1 | -6.33 |
| CCC1(CC)NC(=O)N(CC(=O)N2N=C(c3ccc(Cl)cc3)CC2c2ccco2)C1=O (stereo unspecified) | 3.27 |
| CN1CC(=O)N(CC(=O)N2N=C(c3ccc(Cl)cc3)CC2c2ccco2)C1=O (stereo unspecified) | 22.3 |
| O=C(N[C@@H]1C/C=C\C[C@@H](CC(=O)N(CCO)Cc2ccccc2)C(=O)N[C@@H](c2ccccc2)COC1=O)OCC1c2ccccc2-c2ccccc21 | 3.32 |
| COc1cc2sc(-c3ccc(S(C)(=O)=O)cc3)c(C(=O)NCCCCO)c2cc1OC | 4.06 |
| CCc1c(C)nc(N2CCN(c3cccc(OC)c3)CC2)[nH]c1=O | -3.6 |
| Cc1ccc(-c2nc3ccc(Cl)cc3c(=O)n2O)cc1 | 54.8 |
| O=c1c2ccccc2nc(-c2ccc([N+](=O)[O-])cc2)n1O | 30.3 |
| CSCCCNC(=S)Nc1ccc(N2CCOCC2)cc1N1CCOCC1 | 6.87 |
| Cc1cc(C)c(C(=O)COC(=O)c2nn(C)c(=O)c3ccccc23)cc1C | -5.14 |
| Cc1ccc(Sc2ccc(C(=O)N3CCOCC3)cc2[N+](=O)[O-])cc1 | 0.73 |
| O=C(O)/C=C/C(=O)Nc1ccc(C(=O)c2ccccc2)cc1 | 3.27 |
| O=C(O)/C=C/C(=O)Nc1ccc(O)cc1 | -6.75 |
| CC(=O)C[C@H](O)CC(=O)[C@H]1OC(=O)[C@H](C)CCCCc2ccccc21 | -1.44 |
| O=C(O)c1cc(N/N=C/c2ccc(-c3ccc(F)cc3)o2)ccc1Cl | 13.7 |
| CCCn1c(CCC(=O)Nc2ccccc2Cc2ccccc2)nc2cc(S(=O)(=O)N3CCOCC3)ccc21 | -3.41 |
